Laboratory results taken from PubChem BioAssay AID1942 (Johns Hopkins Ion Channel Center, 2009).
In all, about 2,400 compounds went through this assay and about 580 (24%) were called active. Only a sample is shown. A number with no mark means an inactive call.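 How the source made its calls: active means activity change at or above the mean plus 3 SD of buffer wells without dofetilide, per plate; inactive means the rest.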

biological target: Potassium voltage-gated channel subfamily KQT member 2 (Rattus norvegicus) (UniProt O88943); assay: KCNQ2 potentiation in CHO cells – cell-based, FluxOR thallium flux, counter-screen for hERG block protector project, confirmation (AID 1942); conditions: FluxOR thallium flux fluorescence, at 10 µM, active compounds read high;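 further: normalized value minus buffer-control mean plus three SD of buffer wells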
Sequence (O88943 whole entry, looked up): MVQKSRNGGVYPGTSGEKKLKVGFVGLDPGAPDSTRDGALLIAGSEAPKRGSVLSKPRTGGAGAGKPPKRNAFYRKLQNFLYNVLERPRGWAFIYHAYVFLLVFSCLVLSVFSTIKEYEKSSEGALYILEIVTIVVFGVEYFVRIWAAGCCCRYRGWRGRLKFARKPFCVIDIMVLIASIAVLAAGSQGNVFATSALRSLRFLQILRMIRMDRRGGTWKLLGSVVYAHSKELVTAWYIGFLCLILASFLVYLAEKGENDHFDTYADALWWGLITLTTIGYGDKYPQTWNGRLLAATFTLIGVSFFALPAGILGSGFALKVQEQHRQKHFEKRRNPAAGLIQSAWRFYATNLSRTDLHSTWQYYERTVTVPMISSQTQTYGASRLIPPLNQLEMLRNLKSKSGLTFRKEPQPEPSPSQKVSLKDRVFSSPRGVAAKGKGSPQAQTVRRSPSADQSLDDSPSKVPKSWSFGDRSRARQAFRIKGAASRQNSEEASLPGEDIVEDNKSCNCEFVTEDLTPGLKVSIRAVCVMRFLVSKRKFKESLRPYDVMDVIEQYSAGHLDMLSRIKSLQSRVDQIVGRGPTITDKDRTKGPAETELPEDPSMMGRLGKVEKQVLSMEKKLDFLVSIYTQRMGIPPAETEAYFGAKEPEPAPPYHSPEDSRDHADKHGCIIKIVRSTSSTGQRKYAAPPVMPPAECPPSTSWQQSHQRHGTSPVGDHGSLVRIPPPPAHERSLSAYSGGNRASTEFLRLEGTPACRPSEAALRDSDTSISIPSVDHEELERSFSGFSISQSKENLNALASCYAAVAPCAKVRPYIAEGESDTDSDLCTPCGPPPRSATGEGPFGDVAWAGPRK

SMILES | activity change, less the hit threshold
CC(C)Oc1cccc(C(=O)NC(=S)N2CCN(c3ccc(C(F)(F)F)cc3[N+](=O)[O-])CC2)c1 | -12.3%
Brc1ccc(C2=CC(c3ccco3)n3nnnc3N2)cc1 (centres undefined) | -16.3%
CCOC(=O)c1sc2ncnc(NCC(c3cccs3)N(C)C)c2c1C (centres undefined) | 39.2% (active)
O=C(Nc1cccc(N=Cc2cc(Cl)cc(Br)c2O)c1)c1ccco1 | 22.4% (active)
O=C(COc1ccc2ccccc2c1Br)Nc1cccnc1 | -22.1%
Cc1ccc(NS(=O)(=O)c2ccc(NC(=O)c3ccccc3C(=O)O)cc2)cc1C | -17%
O=C(COc1ccc(C(=O)c2ccccc2)cc1)Nc1cccnc1 | -35%
CCOc1ccc(NC(=S)NC(=O)c2ccco2)cc1 | 8% (active)
O=C(CN1C(=O)COc2ccccc21)NCCCN1CCOCC1 | -8.4%
CCCCC(=O)Nc1cccc(C(=O)Nc2ccccc2C(=O)O)c1 | -4%
CCCCCN(C(=O)CCC(=O)OCC(=O)N(C)C1CCCCC1)c1c(N)n(CCCC)c(=O)[nH]c1=O | -22.7%
COc1ccc(/C=C/c2cc(=O)c3cc(Cl)ccc3o2)cc1 | -18.8%
CSc1nc(C)c2c(n1)N(c1ccc(C(C)C)cc1)CC2 | -17.3%
CN1C(=O)C2(OCC(C)([N+](=O)[O-])CO2)c2ccccc21 (centres undefined) | -9.8%
Cc1cccc(N2CCN(C(=O)C3CCN(S(=O)(=O)c4cccnc4)CC3)CC2)c1C | -14.6%
CCOC(=O)c1cc2c(nc1NC(=S)NCc1ccccc1)CCCC2 | -13.9%
CCCc1cc(C(=O)NNC(=S)Nc2cccc(C)c2)cs1 | -16.5%
Cc1ccc([N+](=O)[O-])c2c1C(N1CC(C)OC(C)C1)C(C)(C)O2 (centres undefined) | -14.4%
Cc1ccc2nsnc2c1S(=O)(=O)Nc1cccc2nsnc12 | 3.5% (active)
CCCN(Cc1ccccc1)C(=S)NC(=O)c1ccccc1[N+](=O)[O-] | 92.5% (active)
CN(C(=O)c1cnccn1)c1nnc(-c2cnccn2)s1 | -25.3%
Cc1ccc(S(=O)(=O)N(C)C)cc1NC(=S)NC(C)CCCC(C)C (centres undefined) | -25.5%
Cc1ccccc1Cc1c(C)nc2c(C(=O)NCc3ccc4c(c3)OCO4)cnn2c1C | -18.7%
CCc1ccc(NC(=S)Nc2cccc(OC)c2)cc1 | -15.5%
CSc1ccc(CNc2nc3ccccc3n3cnnc23)cc1 | -28.3%

SMILES | activity change, less the hit threshold
COc1cccc(N=Nc2ccc(O)c3ncccc23)c1 | -7.4%
Cc1ccc2[nH]cc(CCNC(=O)/C=C/c3ccco3)c2c1 | -22.5%
Cc1nc2ccc(C(=O)O)cc2[nH]1 | -10.4%
CCOC(=O)C1=C(c2ccccc2)NC(=O)NC1c1ccc(O)c(Cl)c1 (centres undefined) | 0.1% (active)
Cc1ccc(-c2nc(CSCC(=O)N3CCOCC3)c(C)o2)cc1 | -25.1%
Cc1ccc(C(=O)c2ccccc2C(=O)O)c(O)c1 | -21.5%
O=C(c1c(O)c2ccccc2oc1=O)C1CCCCC1 | -4.8%
O=C(NCC1CCCCC1)c1cccnc1Cl | -17.7%
Cc1ccsc1/C=C1/SC(=O)N(CC(=O)N2CCCC2)C1=O | -18.9%
CC(C)c1ccc(/C=N/n2c(COc3ccccc3)n[nH]c2=S)cc1 | -16.5%
S=c1nc(C2CCCCC2)n(-c2ccccc2)[nH]1 | 41.2% (active)
CCOC(=O)C1=NN(C(=O)c2ccc(C)cc2)C(O)(c2ccc(Cl)cc2)C1 (centres undefined) | 88.1% (active)
Cc1cc(C)c2nc(NC(=O)C3CCCO3)sc2c1 (centres undefined) | -17%
O=C(c1ccc(Cl)c(S(=O)(=O)N2CCCC2)c1)N1CCN(c2ccccc2F)CC1 | -7.1%
Cc1ccc2nc(SCC(=O)N3CCCCCC3)nc(=O)n2c1 | -23.7%
CCc1cccc2c1NC(=O)C2(O)CC(=O)c1cccs1 (centres undefined) | -20.9%
CCN(CCCn1c(=S)[nH]c2ncccc2c1=O)c1ccccc1 | 10.4% (active)
CC(C)CC(=O)Nc1ccc2c3c(cccc13)CC2 | 44.7% (active)
Cc1ccccc1C(=O)c1cn[nH]c1-c1ccccc1O | -32.5%
O=C(NC(=S)NC1CCCc2ccccc21)c1ccco1 (centres undefined) | 7% (active)
O=C(CN1C(=O)CSCC1=O)Nc1ccc2c(c1)OCO2 | -7.1%
COc1cccc(C(=O)NNC(=O)C(=O)Nc2ccc(OC)cc2OC)c1 | 29.6% (active)
CC(C)C(NC(=O)c1ccccc1)C(=O)N/N=C\c1ccco1 (centres undefined) | -20.2%
COc1ccc(OCC(=O)NNC(=O)C(=O)Nc2cc(OC)ccc2OC)cc1 | 15.9% (active)
COc1ccc(C(=O)NNC(=O)C(=O)NC2CCCCC2)cc1 | -1.7%

SMILES | activity change, less the hit threshold
O=C(CCn1c(=S)[nH]c2cc3c(cc2c1=O)OCO3)NCc1ccc(Cl)cc1 | -10.2%
O=C(CCSCCc1ccccn1)Nc1cccc([N+](=O)[O-])c1 | -11.2%
O=C(NC(=S)N(CCc1ccccc1)CCc1ccccc1)c1ccco1 | 36% (active)
CN1C(=O)CSc2ccc(NC(=O)N3CCc4ccccc43)cc21 | -21.5%
CCn1c(O)c(N=NC(=O)CNC(=O)c2ccccc2F)c2ccccc21 | -8.6%
S=c1nc(-c2ccccc2)c(-c2ccccc2)n[nH]1 | -18.5%
CN(C)c1ccc(N=Nc2ccc(C(=O)O)cc2)cc1 | -18.5%
COc1ccc(CCNC(=O)CC(NS(=O)(=O)c2ccc(NC(C)=O)cc2)C(C)C)cc1OC (centres undefined) | -17.8%
CC1=NN(c2nc(-c3ccccc3)cs2)C(=O)C1N=Nc1ccccc1 (centres undefined) | -28%
C=C(C)CNC(=S)NN=C1c2ccccc2-c2ccccc21 | -7.1%
CN(CCc1ccccn1)C(=O)CCC1CCCN(C(=O)c2ccsc2)C1 (centres undefined) | -13.1%
Cc1cc(Cl)c(S(N)(=O)=O)cc1OCC(=O)NC1CCCCC1 | -7.9%
COC(=O)c1cc2sc(Cl)cc2n1CC(=O)NCC1CCCO1 (centres undefined) | -16.1%
COc1ccccc1N=Nc1ccc(O)c2ncccc12 | 15.6% (active)
Cc1ccc(CNC(=O)CN2C(C)CCCC2C)cc1 (centres undefined) | -17%
CS(=O)(=O)c1sc(C(=O)NC(=S)Nc2ccc(OC(F)(F)F)cc2)c2c1C=CCC2 | -11%
COc1cc(C2NC(=O)NC(O)(C(F)(F)F)C2C(C)=O)cc(OC)c1OC (centres undefined) | -20.3%
O=[N+]([O-])c1cccc(/C=C/c2nc(C=Nc3ccccc3)c(O)o2)c1 | -18.2%
O=C1c2cccc3cccc(c23)C(=O)C1(O)O | -5.4%
Cc1ccsc1/C=N/NC(=O)CNC(=O)c1ccccc1 | -13.4%
S=c1[nH]nc(-c2ccc(Cl)cc2)n1Cc1ccccc1 | -30.3%
Cc1ccc(-n2ncc3c(SCC(=O)NNC(=O)c4ccco4)ncnc32)cc1 | 4.4% (active)
Cc1cccc(N2CCN(C(=O)CNC(=O)c3cccc([N+](=O)[O-])c3)CC2)c1C | -27.6%
CCOc1ccc(C(C)NC(=S)NC2CCCCC2)cc1 (centres undefined) | 9.5% (active)
O=C(O)COc1ccccc1/C=C1\SC(=S)N(NC(=O)c2ccccc2O)C1=O | -12.9%

SMILES | activity change, less the hit threshold
COc1cc(Cl)cc(C(c2c(C(=O)O)[nH]c3ccccc23)c2c(C(=O)O)[nH]c3ccccc23)c1O | -20.1%
COc1ccccc1C(=O)NNC(=O)C(=O)NC(C)(C)C | 16.8% (active)
COc1cc2c(=O)nc3n(c2cc1OC)C(c1ccccc1)N=C(N)N3 (centres undefined) | -18.8%
Cc1[nH]n2c(=O)cc(C(C)C)nc2c1-c1ccccc1 | -3.3%
O=c1c2cc(Cl)ccc2nc(-c2ccccc2)n1O | 27.1% (active)
Cc1c(C#N)c(O)[nH]c(=O)c1N=Nc1ccc(Br)cc1C(=O)O | -13.8%
CCOC(=O)c1c(SCC(=O)Nc2nc(C)cs2)nc(=O)[nH]c1C | -17.9%
COc1cc(S(=O)(=O)NCC2COCCO2)ccc1-n1cnnn1 (centres undefined) | -13.9%
C=CCNC(=O)c1onc(CSc2ccc(OC)cc2)c1C(=O)O | -16.5%
Oc1ccc(N2CCN(C(c3cccnc3)c3nnnn3Cc3ccccc3)CC2)cc1 (centres undefined) | -10.2%
CC(C)OC(=O)c1c(NS(=O)(=O)c2ccccc2)sc2c1CCCC2 | 9.1% (active)
O=C(NC(=S)NCCC1=CCCCC1)c1ccc(Br)o1 | 3.5% (active)
COc1ccc(S(=O)(=O)n2nc(C)c(S(=O)(=O)N3CCOCC3)c2C)cc1OC | -19%
Cc1cc(C)c2nc(NC(=O)CN3C(=O)NC4(CCCC4)C3=O)sc2c1 | -9%
O=C(Cc1cccs1)Nn1c(Cc2cccs2)nc2ccccc2c1=O | 54.3% (active)
C=CCn1c(-c2cc(-c3ccc(C)cc3)nc3ccccc23)n[nH]c1=S | -9.8%
Cc1c(-c2ccn[nH]2)cc(NC(=O)c2ccc(Cl)cc2)c(=O)n1N | -24.4%
Cc1cc(C=O)c2c(c1)C=CC1(Oc3ccccc3C(=O)N1C)O2 (centres undefined) | -0.3%
CCOC(=O)c1sc2nc(Cc3ccc(Cl)cc3)[nH]c(=S)c2c1C | -4.8%
COc1ccc(NC(=O)c2ccc(COCC(F)(F)C(F)F)cc2)cc1 | -19.7%
Cc1cc(Br)c(NC(=O)COC(=O)C2CC2C)c(Br)c1 (centres undefined) | 4.5% (active)
Cn1c(=O)c(Sc2ccccc2)c(O)c2ccccc21 | -8.1%
O=C(NC(=S)NCCc1ccccc1)c1cccc(Cl)c1 | -22.4%
O=c1c2ccccc2nc(-c2cccc(Cl)c2)n1O | 28.8% (active)
